Where “and” joins values, the source holds several entries; their conditions need not be identical. Equal entries are not always repeated. Records with an inconclusive call do not appear. A call without a number means that no potency is given here. A number with no mark means an inactive call. Calls of active or inactive are those of the source. Calls follow the shape of the dose curve; as a rule, active = well fitted curve in the direction sought with a large enough effect; inconclusive = small, poorly fitted or top-dose-only effect, or another doubt; inactive = no such curve, though single readings can be large; an effect the other way counts as inactive or inconclusive.
Columns and labels:
[1] = P-glycoprotein substrates identified in KB-3-1 adenocarcinoma cell line, qHTS therapeutic library screen (AID 1346986); also: nearly all actives have a fitted effect of over 60% in size;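 also: potency is read from the fitted curve at half-maximal effect; potency is for cytotoxicity meaning loss of cell viability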
Outline: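 In 1536-well format, 500 cells/well received pinned compound titrations and were incubated 72 h, 5% CO2. Viability was read by CellTiter-Glo; cytotoxic if AC50 < 10 uM and efficacy >50%.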

[2] = P-glycoprotein substrates identified in KB-8-5-11 adenocarcinoma cell line, qHTS therapeutic library screen (AID 1346987); also: nearly all actives have a fitted effect of over 65% in size; also: potency is read from the fitted curve at half-maximal effect; as to activity change, negative = cytotoxicity: series mostly up to about 44 µM
Outline: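 Luminescence from CellTiter-Glo, read 5 min after addition, quantified survival of KB-8-5-11 (P-gp-overexpressing) cells exposed to compounds for 72 h. AC50 was derived from concentration-response curves.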

[3] = NS1 protein of Zika virus - qHTS assay to identify small molecule inhibitors in human HEK 293 cells (AID 1347053); also: series mostly up to about 46 µM; nearly all actives have a fitted effect of over 55% in size
Outline: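 In this cell-based screen, HEK 293 cultures received compound for one hour before Zika MR766 at MOI = 0.5. NS1 was quantified 24 hours later by TR-FRET, normalized to virus-free wells and infected wells.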

Q: With `CCCCC(C)(C)[C@H](O)C=C[C@H]1[C@H](O)CC(=O)[C@H]1CC=CCCCC(=O)O` as the molecule, how does the Potency [1] read?
A: The Potency was “inactive”.

Q: What about the Potency [2] of the same molecule?
A: Its Potency is “inactive”.

Q: And the Potency [3]?
A: The Potency was “inactive”.

Q: What does the source list for `Cc1ccccc1C(C(=O)NC1CCCCC1)N(C(=O)CNc1ccc(C#N)cc1)c1cccc(F)c1` (stereo not drawn)?
A: Potency [1]: inactive; Potency [2]: inactive; Potency [3]: inactive

Q: With `C[C@@H](NC(=O)c1ncnc(N)c1Cl)c1ncc(C(=O)Nc2cc(C(F)(F)F)c(Cl)cn2)s1` as the molecule, how does the Potency [1] read?
A: Its Potency is “inactive”.

Q: What about the Potency [2] of the same molecule?
A: Its Potency is “inactive”.

Q: What about the Potency [3] of the same molecule?
A: Its Potency is “inactive”.

Q: With `COc1cc2ncnc(Nc3cc(Br)c(O)c(Br)c3)c2cc1OC` as the molecule, how does the Potency [1] read?
A: The Potency was “inactive”.

Q: What about the Potency [2] of the same molecule?
A: The Potency was “inactive”.

Q: And the Potency [3]?
A: The Potency was “inactive”.

Q: With `Cc1cc(C(C)Nc2ccccc2)c2nc(N3CCOCC3)cc(=O)n2c1` (stereo not drawn) as the molecule, how does the Potency [1] read?
A: The Potency was “inactive”.

Q: What about the Potency [2] of the same molecule?
A: Its Potency is “inactive”.

Q: And the Potency [3]?
A: The Potency was “inactive”.

Q: For `O=C(NCCCCN1CCOCC1)c1cc2ccccc2o1`, which Potency [1] is on record?
A: The Potency was “inactive”.

Q: And the Potency [2]?
A: Its Potency is “inactive”.

Q: What about the Potency [3] of the same molecule?
A: Its Potency is “inactive”.

Q: Which results are given for `Cn1c(=O)c(Oc2ccc(F)cc2F)cc2cnc(NC3CCOCC3)nc21`?
A: Potency [1]: inactive; Potency [2]: inactive; Potency [3]: inactive

Q: With `O=c1cc(-c2ccc(O)c(O)c2)oc2cc(O)cc(O)c12` as the molecule, how does the Potency [1] read?
A: The Potency was “inactive”.

Q: And the Potency [2]?
A: Its Potency is “inactive”.

Q: And the Potency [3]?
A: Its Potency is “inactive”.

Q: With `CC(C)Oc1cc(Nc2nc(N[C@@H](C)c3ccc(F)cn3)ncc2Cl)[nH]n1` as the molecule, how does the Potency [1] read?
A: The Potency was 10.3 µM (active).

Q: What about the Potency [2] of the same molecule?
A: Its Potency is 4.69 µM (active) and 8.2 µM (active).

Q: What about the Potency [3] of the same molecule?
A: The Potency was “inactive”.

Q: With `CC1C(=O)OC2C(O)C34C5CC(C(C)(C)C)C36C(OC(=O)C6O)OC4(C(=O)O5)C12O` (stereo not drawn) as the molecule, how does the Potency [1] read?
A: Its Potency is “inactive”.

Q: What about the Potency [2] of the same molecule?
A: The Potency was “inactive”.

Q: And the Potency [3]?
A: Its Potency is “inactive”.

Q: For `O=C(CO)N1CCC(c2[nH]nc(-c3ccc(Cl)cc3)c2-c2ccncn2)CC1`, which Potency [1] is on record?
A: Its Potency is “inactive”.

Q: What about the Potency [2] of the same molecule?
A: Its Potency is “inactive”.

Q: And the Potency [3]?
A: Its Potency is “inactive”.

Q: Which Potency [1] does the source give for `CN1C(=O)C(Cc2c[nH]c3ccccc23)NC1=S` (stereo not drawn) here?
A: Its Potency is “inactive”.

Q: And the Potency [2]?
A: The Potency was “inactive”.

Q: And the Potency [3]?
A: Its Potency is “inactive”.

Q: Which Potency [1] does the source give for `CCC=CC[C@H]1C(=O)CC[C@@H]1CC(=O)OC` here?
A: The Potency was “inactive”.

Q: What about the Potency [2] of the same molecule?
A: Its Potency is “inactive”.

Q: What about the Potency [3] of the same molecule?
A: The Potency was “inactive”.

Q: What does the source list for `Nc1[nH]nc2nnc(-c3c(-c4ccccc4)nn4ccccc34)cc12`?
A: Potency [1]: inactive; Potency [2]: inactive; Potency [3]: inactive

Q: For `CCN1C[C@H](C)n2c(c(O)c3c(=O)n(Cc4ccc(F)c(Cl)c4)nc(C(=O)NC)c32)C1=O`, which Potency [1] is on record?
A: Its Potency is “inactive”.

Q: What about the Potency [2] of the same molecule?
A: The Potency was “inactive”.

Q: What about the Potency [3] of the same molecule?
A: Its Potency is “inactive”.

Q: With `CN(C)c1nc(Cc2ccc(NC(=O)c3ccc(C(F)(F)F)cc3)cc2)nc(N(C)C)c1CC(=O)O` as the molecule, how does the Potency [1] read?
A: The Potency was “inactive”.

Q: And the Potency [2]?
A: The Potency was “inactive”.

Q: And the Potency [3]?
A: The Potency was “inactive”.

Q: With `Cc1ccc(S(=O)(=O)OCC(=O)Nc2ccc(C(=O)O)c(O)c2)cc1` as the molecule, how does the Potency [1] read?
A: The Potency was “inactive”.

Q: What about the Potency [2] of the same molecule?
A: Its Potency is “inactive”.

Q: What about the Potency [3] of the same molecule?
A: Its Potency is “inactive”.

Q: With `OC[C@H]1O[C@@H](Oc2ccc(O)cc2)[C@H](O)[C@@H](O)[C@H]1O` as the molecule, how does the Potency [1] read?
A: The Potency was “inactive”.

Q: And the Potency [2]?
A: Its Potency is “inactive”.

Q: And the Potency [3]?
A: Its Potency is “inactive”.

Q: For `Cc1cc2c(cc1C1(c3ccc(C(=O)O)cn3)CC1)C(C)(C)CCC2(C)C`, which Potency [1] is on record?
A: Its Potency is “inactive”.

Q: And the Potency [2]?
A: The Potency was “inactive”.

Q: What about the Potency [3] of the same molecule?
A: The Potency was “inactive”.

Q: What does the source list for `O=c1[nH]c(=O)n([C@H]2C[C@@H](O)[C@@H](CO)O2)cc1I`?
A: Potency [1]: inactive; Potency [2]: inactive; Potency [3]: inactive

Q: For `C[C@@]1(c2cc(-c3cncnc3)c(F)cc2F)CCSC(N)=N1`, which Potency [1] is on record?
A: The Potency was “inactive”.

Q: And the Potency [2]?
A: The Potency was “inactive”.

Q: What about the Potency [3] of the same molecule?
A: The Potency was “inactive”.

Q: What does the source list for `CN[C@H]1[C@@H](O[C@@H]2[C@H](O[C@@H]3[C@@H](O)[C@@H](O)[C@@H](N=C(N)N)[C@@H](O)[C@@H]3N=C(N)N)O[C@H](C)[C@@]2(O)C=O)O[C@@H](CO)[C@@H](O)[C@H]1O`?
A: outcome [1]: inactive [at 9.29 µM]; activity change, negative = cytotoxicity [2]: 9.82% [at 9.29 µM]; Potency [3]: inactive

Q: With `CC(=O)O[C@]1(C(C)=O)CC[C@H]2[C@@H]3C=C(Cl)C4=CC(=O)[C@@H]5C[C@H]5[C@]4(C)[C@@H]3CC[C@@]21C` as the molecule, how does the Potency [1] read?
A: The Potency was “inactive”.

Q: What about the Potency [2] of the same molecule?
A: Its Potency is “inactive”.

Q: And the Potency [3]?
A: The Potency was “inactive”.

Q: Which Potency [1] does the source give for `CCOC(=O)N1CCN([N+]([O-])=NOc2cc(ON=[N+]([O-])N3CCN(C(=O)OCC)CC3)c([N+](=O)[O-])cc2[N+](=O)[O-])CC1` here?
A: The Potency was “inactive”.

Q: What about the Potency [2] of the same molecule?
A: Its Potency is “inactive”.

Q: And the Potency [3]?
A: Its Potency is “inactive”.

Q: Which results are given for `CN1C(=O)C[C@H](C(=O)N[C@@H](Cc2cnc[nH]2)C(=O)N2CCC[C@@H]2C(N)=O)NC1=O`?
A: Potency [1]: inactive; Potency [2]: inactive; Potency [3]: inactive

Q: For `CNC(=O)c1ccc2c(C(=Nc3cccc(CN(C)C)c3)c3ccccc3)c(O)[nH]c2c1`, which Potency [1] is on record?
A: The Potency was “inactive”.

Q: And the Potency [2]?
A: Its Potency is “inactive”.

Q: And the Potency [3]?
A: Its Potency is “inactive”.

Reference: PubChem BioAssay (NCATS)
